Results filed as inconclusive are left out. Calls of active or inactive are those of the source. Unless noted, the call rests on the fitted dose curve.

Test [1] can be described thus: Primary qHTS for inhibitors of SARS-S pseudo-typed particle cell entry (AID 1479145). Further: nearly all actives have a fitted effect of over 45% in size. On activity change, negative = inhibition: on the % scale 0 is the no-effect control and ±100 the full control effect. The settings on record: outcome: dose series up to 57.1 µM unless noted. (qHTS replaces the single test concentration by a dilution series.)
Test [2] is described as follows: Primary qHTS for Huh7 cytotoxicity: counterscreen for inhibitors of MERS-S pseudotyped particle cell entry (AID 1479147). The settings on record: outcome: dose series up to 57.1 µM unless noted.
A short description of test [3]: Primary qHTS for Vero E6 cytotoxicity: counterscreen for inhibitors of SARS-S pseudo-typed particle cell entry (AID 1479150). The settings on record: outcome: dose series up to 57.1 µM unless noted.
A short description of test [4]: Confirmatory qHTS to identify inhibitors of SARS-CoV-2 cell entry (AID 1645844). Further: potency means the concentration at half of the fitted maximal effect; nearly all actives have a fitted effect of over 45% in size. The method in brief: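 Luminescence entry read-out after 48 h: spike-pseudotyped MLV particles (Wuhan-Hu-1, 19-aa C-terminal truncation) added to compound-pretreated (1 h) HEK293-ACE2 cells; Data were normalised to bald PP and spike PP wells.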
Test [5] can be described thus: Primary qHTS to identify inhibitors of SARS-CoV-2 cell entry (AID 1645846). Further: nearly all actives have a fitted effect of over 45% in size. Further: potency means the concentration at half of the fitted maximal effect. The settings on record: SARS-CoV-2 pseudovirus cell entry assay, luminescence; activity change, negative = inhibition: at 57.1 µM (top of the series) unless noted. The method in brief:
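Luminescence readout (Bright-Glo luciferase) 48 h after pseudoparticle addition. HEK293-ACE2 cells, 1500/well; compound pre-incubation 1 h; Normalized to spike PP and bald PP.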

Test [6] is described as follows: VSVG counterscreen qHTS to identify inhibitors of SARS-CoV-2 cell entry (AID 1645847). Further: potency means the concentration at half of the fitted maximal effect; nearly all actives have a fitted effect of over 65% in size. The method, boiled down: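 HEK293-ACE2 cells (Expi293F stably expressing human ACE2) were pretreated with compound for 1 h at 37 °C, then infected with MLV-based VSV-G pseudotyped particles for 48 h. Luciferase luminescence was normalized to VSV-G PP and bald PP wells.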
(The purpose of a counterscreen is to sort out artefacts and off-target activity.)

Test [7] deals with Nuclear receptor subfamily 1 group I member 3 (Homo sapiens) (UniProt Q14994). As to the kind of experiment: Primary qHTS for antagonist of constitutive androstane receptor (CAR) against the NCATS DSHEA and TCM libraries (AID 1794836; active means well fitted curve in the direction sought with a large enough effect;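 further: HepG2 cells stably expressing hCAR with CYP2B6 luciferase reporter stimulated by CITCO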). The method, boiled down: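 Antagonist mode: CAR reporter luminescence (ONE-Glo) in HepG2-CYP2B6-hCAR cells stimulated with 48 uM CITCO (final) over 24 h at 37 C, compounds titrated; viability read first by CellTiter-Fluor fluorescence.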

A short description of test [8]: KB-8-5-11 P-gp reporter qHTS against the NCATS DSHEA and TCM libraries (AID 1919977; active means well fitted curve in the direction sought with a large enough effect; further: 0% is about no effect). The method in brief: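 P-gp-overexpressing KB-8-5-11 cells (500/well) were plated in colchicine-free DMEM with 10% FBS, attached ~4 h, then exposed to substance titrations for ~72 h at 37C. Viability was read by CellTiter-Glo luminescence.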
Test [9] can be described thus: Cytotoxicity counterscreen for inhibitors of SARS-CoV-2 cell entry (AID 1645845). Further: nearly all actives have a fitted effect of over 50% in size. The settings on record: outcome: dose series up to 57.1 µM unless noted. The method, boiled down:
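ATP-content luminescence (ATPLite 1step, 15 min RT) read after 48 h compound exposure of Expi293F cells stably expressing human ACE2; normalized to cells-only wells and media-only wells.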

Test [10] is described as follows: Primary qHTS for inhibitors of MERS-S pseudo-typed particle cell entry (AID 1479149). Further: potency means the concentration at half of the fitted maximal effect; nearly all actives have a fitted effect of over 60% in size. The settings on record: outcome: dose series up to 57.1 µM unless noted.

Nuclear receptor subfamily 1 group I member 3 (Homo sapiens), sequence (Q14994 whole entry, looked up): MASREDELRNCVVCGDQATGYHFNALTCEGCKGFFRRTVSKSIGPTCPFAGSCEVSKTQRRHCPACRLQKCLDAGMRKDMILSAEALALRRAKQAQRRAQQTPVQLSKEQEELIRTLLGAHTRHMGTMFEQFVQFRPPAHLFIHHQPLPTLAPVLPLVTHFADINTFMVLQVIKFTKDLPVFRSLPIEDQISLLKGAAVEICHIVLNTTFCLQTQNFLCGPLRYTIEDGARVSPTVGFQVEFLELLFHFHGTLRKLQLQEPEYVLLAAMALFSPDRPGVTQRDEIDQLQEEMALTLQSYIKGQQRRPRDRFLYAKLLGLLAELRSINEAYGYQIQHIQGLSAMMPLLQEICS

In the case of `CC(C)OC(=O)CCC/C=C\C[C@@H]1[C@@H](/C=C/[C@@H](O)COc2cccc(C(F)(F)F)c2)[C@H](O)C[C@@H]1O`, the Potency entry in test [1], in test [2] and in test [3] was “inactive” in each case. Also, the Potency in test [4] was 21.5 µM (active); in [5], 14.1 µM (active); in test [6], 10.8 µM (active).
On to `C=C1CC[C@H](O)C/C1=C\C=C1/CCC[C@]2(C)[C@@H]([C@H](C)CCCC(C)C)CC[C@@H]12`, for which the Potency entry in test [1], in [2], in [7] and in [8] was “inactive” throughout. Besides, in test [6], the Potency was 24.1 µM (active).
On to `CNCC(=O)OCc1cccnc1N(C)C(=O)OC(C)[n+]1cnn(C[C@](O)(c2cc(F)ccc2F)[C@@H](C)c2nc(-c3ccc(C#N)cc3)cs2)c1` (some centres undefined), for which the Potency result in [1], in test [2], in test [3] and in [9] was “inactive” throughout.
As to `CC[C@@]1(O)C(=O)OCc2c1cc1n(c2=O)Cc2c-1nc1cc(F)c(C)c3c1c2[C@@H](N)CC3`, the Potency result in test [1] and in test [2] was “inactive” each time. The activity change, negative = inhibition in test [5] is -94.1%.
As for `CCN(CC)CCOC(=O)c1ccc(N)cc1Cl`, the Potency result in test [1], in test [2], in [3] and in [9] was “inactive” throughout.
Regarding `CC[C@@]1([C@@H]2O[C@@H]([C@H]3O[C@@](O)(CO)[C@H](C)C[C@@H]3C)C[C@@H]2C)CC[C@H]([C@]2(C)CCC3(C[C@H](O)[C@@H](C)[C@@H]([C@@H](C)[C@@H](OC)[C@H](C)C(=O)O)O3)O2)O1` (some centres undefined), the Potency result in test [1] and in [3] was “inactive” throughout. In addition, the Potency in test [10] is 1.12 µM (active).
In the case of `CCCCCCCCCC(=O)OC1(c2ccc(Cl)cc2)CCN(CCCC(=O)c2ccc(F)cc2)CC1`, the Potency result in test [1], in [2], in test [3] and in test [9] was “inactive” throughout.
In the case of `CC[C@H]1OC(=O)[C@H](C)[C@@H](O[C@H]2C[C@@](C)(OC)[C@@H](O)[C@H](C)O2)[C@H](C)[C@@H](O[C@@H]2O[C@H](C)C[C@H](N(C)C)[C@H]2O)[C@](C)(OC)C[C@@H](C)C(=O)[C@H](C)[C@@H](O)[C@]1(C)O`, the Potency entry in test [1], in [2], in test [3] and in test [9] was “inactive” in each case. Besides, in test [5], the activity change, negative = inhibition was -13%.
Consider `CC(C)c1nc(CN(C)C(=O)N[C@@H](CCN2CCOCC2)C(=O)N[C@H](CC[C@H](Cc2ccccc2)NC(=O)OCc2cncs2)Cc2ccccc2)cs1`, for which the Potency result in [1], in [2], in test [3] and in test [9] was “inactive” in each case. The Potency in [6] is 21.5 µM (active).

The values above are taken from PubChem BioAssay (NCATS).
